The first test concerns the target FIZ1. Description: pooled miR-30 sensor sort-seq; sequence = guide strand. Particulars: shRNA.
As for TGAAGCTGTGCTTGAAACCCTT, the sensor-assay potency score (higher = more potent) is -0.439.
The same measure, in the same setting: to TTGAGGTAGCACTCGTGGCGGA belongs -0.466.
On to TGGTACAGGGTGTCTTCCGAGG, for which the sensor-assay potency score (higher = more potent) was -1.47.
AACAGCTTCTCGCACTCGGAGC came in with a sensor-assay potency score (higher = more potent) of -1.76.
Still for that read-out and setting: to TGAGCGGAACAGCTTCTCGCAC belongs -1.25; to TTCTCGCACTCGGAGCAGCCGA, -1.7.
In turn, TTTCTCACCAGTGTGGACGACC displayed a sensor-assay potency score (higher = more potent) of -0.391.
Take TAGATCAGTCCATTCTACTGGG: the sensor-assay potency score (higher = more potent) is 0.523.
TTGAAGGGCTTCACGTCGGTGT: the sensor-assay potency score (higher = more potent) came out at 0.144.
Take TGGTTGGCTAGGTTGAAGCTGT: the sensor-assay potency score (higher = more potent) is -0.915.
For the sequence TTGAAGTCGCGCTCGCAGCGCG, the sensor-assay potency score (higher = more potent) is -0.792.

In a further test the target is FKBP10. The description is as above. Particulars: shRNA.
Consider TAATCTTCCTTCTCTCTCCAGG, for which the sensor-assay potency score (higher = more potent) is -0.239.
Same read-out and setting: to TTCCTTGTTCCACACATCCAGC belongs -1.14.
Sequence TTGAATCAAACTTCTTGCCATC gave a sensor-assay potency score (higher = more potent) of -0.96.
Regarding TATGGTTTTCTCAGGGTCCTGC, the sensor-assay potency score (higher = more potent) was found to be 0.0683.
For the sequence TAGCTTGAATCAAACTTCTTGC, the sensor-assay potency score (higher = more potent) turned out to be 0.0257.
In the case of TAGCTGGTGTCGAAGAAGGTGC, the sensor-assay potency score (higher = more potent) was -0.841.
On to TCAAACAGCAGCACAGCACTGC, for which the sensor-assay potency score (higher = more potent) worked out at 0.521.
The same measure, in the same setting: to TAGCTGGACAGCGTCCTTCGGG belongs -1.26; to ATAGCTTGAATCAAACTTCTTG, 0.371; to TTGATCAGCCAACCAGAGCCGA, -0.877.
Same read-out and setting: to TCGTCGACTGTGATCTTGCCGT belongs -0.799; to TTGAAGATTAGCACGGCAGAGC, -0.871.

In the next test the target is FKBPL. Described as above. Particulars: shRNA.
Take TTGAGTATGCTCTAGAATTTGG: the sensor-assay potency score (higher = more potent) is -0.551.
Still for that read-out and setting: the result for ATGAAGGACAGTTCGTTCTGGA reads 0.322.
For the sequence TAGTTAGCTCTGTCCAGCCCTC, the sensor-assay potency score (higher = more potent) was -1.24.
The sequence TTCGGTAGGAGGGTCTCGGGGC had a sensor-assay potency score (higher = more potent) of -0.399.
The sequence TTGGCATGAAGGACAGTTCGTT yielded a sensor-assay potency score (higher = more potent) of 0.00211.
In turn, TCTATCGCCAGCACCTTCTTGA showed a sensor-assay potency score (higher = more potent) of 0.068.
The same measure, in the same setting: to ATCTTCTTGACAAAGCTCCCAT belongs -0.554.
With TTCCTCACCTTGACACATGGAC, the sensor-assay potency score (higher = more potent) was -0.29.
Turning to TTCCTTCTCGCTAGTCTCCAGC, the sensor-assay potency score (higher = more potent) is -1.31.
TTTCGGTAGGAGGGTCTCGGGG displayed a sensor-assay potency score (higher = more potent) of -1.79.
For TAATCTGAATAACTGAATCAAG, the sensor-assay potency score (higher = more potent) is -1.19.
TGACACATGGACTCCAAGCATT registered a sensor-assay potency score (higher = more potent) of -1.29.

The target of another test is FKTN. Described as above. Particulars: shRNA.
Regarding TTCCAAGCTGTCTTCTACCTTC, the sensor-assay potency score (higher = more potent) was -0.104.
TTTTAAACAGTTATCTACCTTT showed a sensor-assay potency score (higher = more potent) of 0.405.
TTAACTGCACGCCACTGTGTGC gave a sensor-assay potency score (higher = more potent) of -1.27.
On to TAGTACAACTGAAACAGCAGAA, for which the sensor-assay potency score (higher = more potent) came to 0.161.
TAAACCTAGAGTGTGGTACTTC had a sensor-assay potency score (higher = more potent) of 0.175.

(Values after the OligoGym collection.)
Note: reference of the scale not given here.
